The values that follow come from the supplement of paper PMC11417369.

± gives the standard deviation of the averaged measurements. Whole data set: some 25,000 sequences, median “ln(normalized median fluorescence intensity)” near 7.9, cut for the highest 2% near 11. The sample as a whole holds a higher share of the highest values than the screen did.

The assay relates to PfAP2-I AP2 domain 3 (GST-tagged). In words: gcPBM binding intensity (ln(normalized median fluorescence intensity)); higher = stronger DNA binding. In outline: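 Binding intensity is the highest Masliner-normalised natural-log median intensity over replicate spots in either probe orientation. To obtain it, GST-tagged P. falciparum DNA-binding domains made in E. coli were incubated for 1 h on an Agilent 4 × 180k array of primer-extended double-stranded 36-bp intergenic genomic probes plus negative controls. Detection used Alexa488 anti-GST antibody with scanning at 488 nm.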
For “AAATATTCATAGTATACACACATTTATTTATAACCA [CACACA_site6502]”, the “gcPBM binding intensity (ln)” value turned out to be 7.88 ± 0.52. Regarding TAATAATTTTATAAAGTGCATAAAAATAAAAATTTT, the “gcPBM binding intensity (ln)” value is 10.6 ± 0.36. For “TATATTTTTATGTGTGTGCACAAAATAACAAAATAT [GTGCAC_site9596]”, the “gcPBM binding intensity (ln)” value came to 11.1 ± 0.35.

For the sequence “TTTCATAACAAAAAAGTGCAAAATAGCACGAACATT [GTGCAC_site9703]”, the “gcPBM binding intensity (ln)” value came to 10.66 ± 0.049. In the case of “AATCAATTAATATTAGCATAAAATTTTATTATTTTG [XGTACX_negctrl_site479]”, the “gcPBM binding intensity (ln)” value was 7.46 ± 0.71. The value for TACTATTATAAATATGTGCACTTCAATAATATACTA was 10.4 ± 0.11; that for “ATATATAACGGGCACACACACATTTACGTATGAATA [CACACA_site1833]” was 8.31 ± 0.49; that for “AATATAATATAATGCACACATAAACAAAAAAAAAAT [CACACA_site1304]” was 10.9 ± 0.96. As for “TATGAAAAAATATATACACACATAATAAAGGTATAT [CACACA_site3737]”, the “gcPBM binding intensity (ln)” value is 7.73 ± 0.59. “GTGTGCAAAAATTGTTGTACATTATATATAAAAAAA [XGTACX_site3246]”: the “gcPBM binding intensity (ln)” value came to 9.41 ± 0.34. On to “TTTTTATTTTTTGTCTGTACATATATAAATTTATTA [XGTACX_site1525]”, for which the “gcPBM binding intensity (ln)” value turned out to be 7.88 ± 0.47. In the case of “AAAATATAATATAATGCACACATAAAAAAAAAATCA [CACACA_site7922]”, the “gcPBM binding intensity (ln)” value is 10.8 ± 0.64. “GGTTATAACCCACATGCACACGTAAATAAATATTAT [CACACA_site5992]”: the “gcPBM binding intensity (ln)” value was 8.77 ± 0.3. Take “AGTTATAAACATATGTGTACTTATAAAAACATATAG [XGTACX_site3268]”: the “gcPBM binding intensity (ln)” value was 7.87 ± 0.47.

For the sequence “AAAAAAAAAAAAAATATACACACTAATATATTTTTT [CACACA_site815]”, the “gcPBM binding intensity (ln)” value was determined as 7.98 ± 0.54. In the case of “ATCTATATTATTTCTACACACATATCTATAATATGT [CACACA_site7561]”, the “gcPBM binding intensity (ln)” value turned out to be 7.85 ± 0.72. The same measure for TTTATTTATGTGTGGGTGCATATACGTATGATGTAT: 11 ± 0.72. Turning to “GGAAAATTATCAATAGCATGCAAAATGTGAATATTA [TGCATGCA_site901]”, the “gcPBM binding intensity (ln)” value is 7.61 ± 0.7. In the case of “TATTTTATAATAGGCACACATATAAAAATATATATA [CACACA_site4127]”, the “gcPBM binding intensity (ln)” value was 7.96 ± 0.52. In the case of “CTACCTTTAATATATACACACACATAAAAAAAATAT [CACACA_site8548]”, the “gcPBM binding intensity (ln)” value was determined as 8.05 ± 0.28.

As for “ATATGTACGCAAGGTGCACACTGGTGCATTAAAAAA [CACACA_site1801]”, the “gcPBM binding intensity (ln)” value was 12.1 ± 0.21. The same measure for GATTATTTCTAAAAAGTGCATATTTAAAAATCTCCT: 9.815 ± 0.035; for TGTTAAAATTATTTGGTGCACTTGTTTTACCTTATT: 10.8 ± 0.48. Take “ATATATATATTAAAGGTGCACAAATAAATATATACA [GTGCAC_site9532]”: the “gcPBM binding intensity (ln)” value amounted to 11.54 ± 0.035. On to “AAGCATATTATAAACACACACTGTATAAAGATATAT [CACACA_site6277]”, for which the “gcPBM binding intensity (ln)” value came out at 7.66 ± 0.67. For the sequence “TTGTAATTTATTCAAACACACAATTTGGACCTTTTT [CACACA_site1063]”, the “gcPBM binding intensity (ln)” value came to 7.45 ± 0.51. For the sequence “CTATTATAATATTTTACACACCATGTAAAATATATA [CACACA_site3206]”, the “gcPBM binding intensity (ln)” value came out at 7.75 ± 0.39.

As for “AGTAGTCTGGAGAAAAGTACATAGTATCTGGTAGCT [XGTACX_site2027]”, the “gcPBM binding intensity (ln)” value was 7.98 ± 0.52. For the sequence “ATATTGAAATTAAAAAAATATATGAACAAATGATGA [CACACA_negctrl_site602]”, the “gcPBM binding intensity (ln)” value is 7.69 ± 0.59. As for “TCTTTTTTGAACTAGCGTACATGAAAATATTTATAG [XGTACX_site7359]”, the “gcPBM binding intensity (ln)” value came out at 7.83 ± 0.28. In the case of “ATTATGCACGGACACACACACACACCCCTAAAAAAT [CACACA_site5426]”, the “gcPBM binding intensity (ln)” value came out at 10.4 ± 0.49. The same measure for “AAAAGGAAAATACTAGCACACAATATATAATAAACA [CACACA_site285]”: 7.99 ± 0.49. In the case of “AAAAAAAAATAATATTGTACACACATAAATTCTTTG [XGTACX_site4315]”, the “gcPBM binding intensity (ln)” value was determined as 7.51 ± 0.47. “ATAACAAAAAAAAAGGTGCTACAAAATGAATAAAAA [GTGCAC_site9659]”: the “gcPBM binding intensity (ln)” value came out at 9.12 ± 0.3. As to “AACAATATGGATGTATGTACACATATAGAACGTTAT [XGTACX_site7142]”, the “gcPBM binding intensity (ln)” value is 7.91 ± 0.72. Consider “CATATAAGAATCTTCTGTACTTATAAGAAAAGACAT [XGTACX_site8135]”, for which the “gcPBM binding intensity (ln)” value turned out to be 7.89 ± 0.48. Consider “TTTTTTTTTTTAAATACATGCATGTCCTATTTAAAT [TGCATGCA_site494]”, for which the “gcPBM binding intensity (ln)” value was 7.92 ± 0.89.

As for “CTTTATAAAATAAGAGTGCGTTATATTGAATTGTAT [GTGCAC_site9390]”, the “gcPBM binding intensity (ln)” value was determined as 10.9 ± 0.6. The same measure for “GTACATTATATATATACACACATACATAATAAAGAA [CACACA_site5528]”: 8.12 ± 0.23. The same measure for “ATATATTATGGGTGTGCACACAATATTTATATGTTC [CACACA_site2270]”: 9.59 ± 0.23; for “TTAATATTAATATATTGTACATATATGCACATATTT [XGTACX_site6569]”: 9.1 ± 0.18.
